# According to PubChem BioAssay (EPA / NIEHS):
# Results filed as inconclusive are left out. Where a structure was tested more than once in an assay, its records may differ in their call. Activity calls are given as the source filed them. The calls were made as follows: active = hit-call score of the fitted dose curve at least 0.9, where 1 is the maximum; inconclusive = response in the unintended direction; inactive = score below 0.9.
# Target: rat Peripheral-type Benzodiazepine Receptor (PBR), Tspo (gene 24230) (UniProt P16257)
# Sequence (P16257 whole entry, looked up): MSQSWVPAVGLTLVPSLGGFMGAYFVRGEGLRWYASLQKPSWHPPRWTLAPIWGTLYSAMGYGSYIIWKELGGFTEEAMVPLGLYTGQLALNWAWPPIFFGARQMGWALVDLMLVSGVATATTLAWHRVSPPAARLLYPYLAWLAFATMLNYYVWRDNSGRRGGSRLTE
# Experiment: NVS_MP_rPBR: NovaScreen (NVS) Membrane Protein Assay for rat Peripheral-type Benzodiazepine Receptor (PBR) (AID 2283335)
# Procedure: NVS_MP_rPBR is a biochemical, single-readout assay that uses extracted gene-proteins from Rat kidney membranes in a tissue-based cell-free assay. Measurements were taken 1 hour after chemical dosing in a 48-well plate.NVS_MP_rPBR is one of one assay component(s) measured or calculated from the NVS_MP_rPBR assay. It is designed to make measurements of radioligand binding, a form of binding reporter, as detected with scintillation counting signals by Filter-based radiodetection technology.Data from the assay component NVS_MP_rPBR was analyzed into 1 assay endpoint. This assay endpoint, NVS_MP_rPBR, was analyzed in the positive analysis fitting direction relative to DMSO as the negative control and baseline of activity. Using a type of binding reporter, loss-of-signal activity can be used to understand changes in the binding as they relate to the gene Tspo. Furthermore, this assay endpoint can be referred to as a primary readout, because the performed assay has only produced 1 assay endpoint. To generalize the intended target to other relatable targets, this assay endpoint is annotated to the transporter intended target family, where the subfamily is cholesterol transporter.
# Binding assays used specific radioligands (tritiated, iodinated) with non-radioactive competitive displacement ligands in agonist or antagonist protocols (as indicated) and various reference compounds and inhibitors to titrate specific binding to receptors and transporters. Most enzyme assays (CYPs, kinases, phosphatases, proteases, HDACs) used recombinant protein and specific substrates (fluorescence mostly, some colorimetric and radioactive) and inhibitors, followed by a biochemical separation of substrate and product. All assays for the biochemical HTS were initially run in duplicate at a single concentration (10 uM for CYP450 assays and 25 uM for all others). […] Each assay was run with positive and negative controls, and concurrent controls on every plate. The follow-up (secondary) screen tested active chemical-pairs in concentration series, as well as a few additional assays not tested in the primary screen, some selected negative inactives, and several cases re-run in the concentration series for confirmatory purposes.
SMILES,AC50,outcome
Cc1cc2c3c(c1)C(c1ccccc1)=N[C@@H](NC(=O)c1ccncc1)C(=O)N3CC2,9.63 µM (active),–
Cc1cc(-c2ccc(N)c(C)c2)ccc1N,13.7 µM (active),–
CC(C)(O)C(=O)Nc1ccc([N+](=O)[O-])c(C(F)(F)F)c1,–,inactive
CCC(C)(c1ccc(O)cc1)c1ccc(O)cc1,6.5 µM (active),inactive
CO/C=C(/C(=O)OC)c1ccccc1COc1cccc(C(F)(F)F)n1,0.189 µM (active),–
Oc1ccc(C(c2ccc(O)cc2)(C(F)(F)F)C(F)(F)F)cc1,6.31 µM (active),inactive
CC(C)(c1ccccc1)c1ccc(O)cc1,–,inactive
CCOC(=O)C(O)(c1ccc(Cl)cc1)c1ccc(Cl)cc1,10 µM (active),–
CCC(C)(CC)c1cc(NC(=O)c2c(OC)cccc2OC)on1,–,inactive
Cc1ccccc1CO[C@@H]1C[C@@]2(C(C)C)CC[C@]1(C)O2,–,inactive
CCSC(=O)N(CC)C1CCCCC1,–,inactive
Cc1ccc(O)c(C)c1,–,inactive
OCC(O)CO,–,inactive
